Inconclusive results are not listed. Activity calls are given as the source filed them. Unless noted, the call rests on the fitted dose curve; in most records, active means well fitted inhibition curve with a large enough effect; inconclusive means small, poorly fitted or top-dose-only effect; inactive means flat fitted curve, though single readings scatter.
Legend:
[1] = qHTS profiling for inhibitors of Plasmodium falciparum proliferation (AID 504749); further: potency means the concentration at half of the fitted maximal effect;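 on activity, negative = inhibition: 0% = DMSO vehicle and full inhibition = artemisinin control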; on all read-outs here: nearly all actives have a fitted effect of over 60% in size; details: P. falciparum in erythrocytes, SYBR Green DNA, 72 h; for activity, negative = inhibition: at 28.7 µM (top of the series)
Outline: (§1)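 Readout was DNA-dye fluorescence from lysed cultures, ex 485/em 535 nm. Parasitized red cells had grown 72 h with compound; data scaled between 0.29 uM artemisinin and DMSO wells and corrected using vehicle-only plates.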

3D7 = assay: as above; details: P. falciparum in erythrocytes, SYBR Green DNA, 72 h; series mostly up to 28.7 µM
Outline: as §1

7G8 = assay: as above; details: P. falciparum in erythrocytes, SYBR Green DNA, 72 h; series mostly up to 28.7 µM
Outline: as §1

[2] = qHTS drug screen for cell cycle checkpoint inhibitors in PARPi-resistant BRCA-mutant ovarian cancer cell lines. (AID 1963452; calls by dose curve); details: PEO1/OlaR viability, CellTiter-Glo luminescence, 96 h, stronger effect = lower value
Outline: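 PEO1, PEO4 and PEO1/OlaR ovarian cancer cells, 600 per well, exposed 96 h at 37C to a dilution series. Viability read by CellTiter-Glo luminescence, normalized to DMSO and empty wells; activity summarized as Z-AUC.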

NC(=O)CS(=O)C(c1ccccc1)c1ccccc1 (stereo not drawn)
activity, negative = inhibition ([1]; parasite line A): 11.3% (inactive) | activity, negative = inhibition ([1]; parasite line B): 9.97% (inactive) | Potency (3D7): inactive

Oc1ccc(Cl)cc1
activity, negative = inhibition ([1]; parasite line A): 0.659% (inactive) | activity, negative = inhibition ([1]; parasite line B): -12.9% (inactive) | Potency (3D7): inactive | Potency (7G8): inactive

CCOP(=S)(OCC)Oc1ccc2c(C)c(Cl)c(=O)oc2c1
activity, negative = inhibition ([1]; parasite line B): -25.9% (inactive)

O=C1Nc2ccc(Cl)cc2C(c2ccccc2)=NC1O (stereo not drawn)
activity, negative = inhibition ([1]; parasite line A): -1.71% (inactive) | activity, negative = inhibition ([1]; parasite line B): 3.16% (inactive) | Potency (3D7): inactive | Potency (7G8): inactive

CCCC(C)(COC(N)=O)COC(N)=O
activity, negative = inhibition ([1]; parasite line A): 5.3% (inactive) | activity, negative = inhibition ([1]; parasite line B): 9.68% (inactive) | Potency (3D7): inactive | Potency (7G8): inactive

O=c1[nH]oc2c1CCNC2
activity, negative = inhibition ([1]; parasite line A): 3.02% (inactive) | activity, negative = inhibition ([1]; parasite line B): 15.3% (inactive) | Potency (3D7): inactive | Potency (7G8): inactive

Clc1cccc(SC2CCNCC2)n1
activity, negative = inhibition ([1]; parasite line A): 12.4% (inactive) | activity, negative = inhibition ([1]; parasite line B): 2.53% (inactive) | Potency (3D7): inactive

C[C@]12Cc3cn[nH]c3C[C@@H]1CC[C@@H]1[C@@H]2CC[C@@]2(C)[C@H]1CC[C@]2(C)O
Z-AUC [2]: 1.25 (inactive) | Z-AUC ([2]; measured here: PEO1 parental Z-AUC): 0.915 | Z-AUC ([2]; measured here: PEO4 Z-AUC): 1.64

NC(=O)c1cc([N+](=O)[O-])cc([N+](=O)[O-])c1
activity, negative = inhibition ([1]; parasite line B): -21.3% (inactive) | Potency ([1]; parasite line A): 7.94 µM (active)

Cc1nnc2n1-c1ccc(Cl)cc1C(c1ccccc1)=NC2
activity, negative = inhibition ([1]; parasite line A): -6.67% (inactive) | activity, negative = inhibition ([1]; parasite line B): 6.11% (inactive)

C[C@]12CCC(=O)C=C1CC[C@@H]1[C@@H]2CC[C@]2(C)C(=O)CC[C@@H]12
activity, negative = inhibition ([1]; parasite line A): -9.45% (inactive) | activity, negative = inhibition ([1]; parasite line B): 3.53% (inactive) | Potency (3D7): inactive | Potency (7G8): inactive

O=C1Nc2ccc(Cl)cc2C(c2ccccc2Cl)=NC1O (stereo not drawn)
activity, negative = inhibition ([1]; parasite line A): 2.17% (inactive) | activity, negative = inhibition ([1]; parasite line B): -14% (inactive) | Potency (3D7): inactive | Potency (7G8): inactive
